Test results taken from PubChem BioAssay (NCI).
The panel holds about 79,000 compounds, 15% with a hit somewhere; the sample as a whole holds those more often. Activity calls are given as the source filed them. Rule as the data show it: active = growth inhibition above about 70%; inactive = the rest.

Test: NCI Yeast Anticancer Drug Screen. Data for the rad18 strain (AID 177)
Conditions: S. cerevisiae rad18 mutant growth inhibition, hits give high values
Experimental: Growth inhibition of yeast strains with defined genetic alterations is measured as a screen for potential anti-cancer activity. Selected strains with alterations in DNA damage repair or cell cycle control were exposed to compounds and growth inhibition was measured relative to vehicle treated controls. The strain used in this assay is rad18

Measured: growth inhibition

O=C(/C=C/c1ccsc1)c1cccs1
active: at 100.0 µM 84%
inactive: at 1.2 µM -3% | at 3.7 µM -5% | at 11.0 µM -12% | at 33.0 µM -6%

O=[N+]([O-])c1cccc2nc3ccccc3c(NCCCN3CCCCC3)c12
active: at 1.2 µM 96% | at 3.7 µM 95% | at 11.0 µM 97% | at 33.0 µM 98% | at 100.0 µM 99%

O=C1C[C@H]2[C@H](c3ccc(Br)cc3)[C@H]3C(=O)c4ccccc4NC(=O)[C@@H]3[C@@]2(O)c2ccccc2N1
inactive: at 1.2 µM 6% | at 3.7 µM 16% | at 11.0 µM 29% | at 33.0 µM 52% | at 100.0 µM 46%

N#CCCC1C(C#N)C2(Cl)CC1(Cl)C(Cl)=C2Cl (stereo not given)
inactive: at 1.2 µM -4% | at 3.7 µM -9% | at 11.0 µM 1%
active: at 33.0 µM 83% | at 100.0 µM 98%

CCN(CC)CCNc1ccc2nc(C)n3c4ccc(O)cc4c(=O)c1c23
inactive: at 1.2 µM 0% | at 3.7 µM 0% | at 11.0 µM -4% | at 33.0 µM -13% | at 100.0 µM -22%

O=C(O)c1cc2c(cc1S(=O)(=O)O)C1C(C3C2C2(Cl)C(Cl)=C(Cl)C3(Cl)C2(Cl)Cl)C2(Cl)C(Cl)=C(Cl)C1(Cl)C2(Cl)Cl (stereo not given)
active: at 33.0 µM 82% | at 100.0 µM 95%
inactive: at 1.2 µM -1% | at 3.7 µM -1% | at 11.0 µM -8%

CC1=CC(=O)C=CC1=Nc1cc(Cl)c(O)c(Cl)c1
inactive: at 1.2 µM -11% | at 3.7 µM -10% | at 11.0 µM -9% | at 33.0 µM 60%
active: at 100.0 µM 91%

O=C1Nc2ccc(Br)cc2C1=Nc1cccnc1
inactive: at 1.2 µM -28% | at 3.7 µM -39% | at 11.0 µM -32% | at 33.0 µM -36% | at 100.0 µM -26%
